Screening data as filed in PubChem BioAssay.
Rows were chosen to be rich in hits. Some 12% of all compounds tested hit in one or more screens of this group.
PLK1 PBD block – PLK1 (human) polo-box domain binding inhibition; 360,000 compounds, 2.8% hits; Plk1 PBD binding of FITC phosphopeptide, fluorescence polarization; P53350; Potency, µM, hits mostly inhibitors; further: series mostly up to about 57 µM; nearly all actives have a fitted effect of over 65% in size
JMJD2A Tudor – JMJD2A Tudor domain (human) inhibition; O75164; AlphaScreen JMJD2A-Tudor / H3K4me3 peptide binding; Potency, µM (doses to about 114 µM), hits mostly inhibitors; 390,000 compounds, 4.4% hits; AID 504339; further: nearly all actives have a fitted effect of over 50% in size
G9a inh – blocks human histone lysine methyltransferase G9a; G9a H3K9 monomethylation, AlphaScreen, 2 h; Potency, µM (series often up to 102 µM), usual class: inhibitors; 350,000 compounds, 8.8% hits; further: nearly all actives have a fitted effect of over 75% in size
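Readings reflect AlphaScreen signal from monomethyl-H3K9 antibody detection. HMT at 20 nM; substrate b-H3K9 500 nM; cofactor SAM 20 uM; 2 h RT reaction; compounds tested as titrations in qHTS with 15 min preincubation.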
BAZ2B block – blocks human BAZ2B | Q9UIF8 | AlphaScreen BAZ2B-H3K14Ac peptide displacement | Potency, µM (highest dose often 114 µM), actives largely listed as inhibitors | 360,000 compounds, 4.4% hits | AID 504333; further: nearly all actives have a fitted effect of over 60% in size
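BAZ2B 50 nM plus b-H3(5-23)K14Ac 50 nM, PBS pH 7.4/0.01% Tween-20, 30 min RT; compound added (max 110 uM), 30 min RT; streptavidin donor/Ni-chelate acceptor beads 10 ug/mL final, 20 min dark; AlphaScreen read.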
HP1b chromo inh – inhibitors of HP1-beta chromodomain binding to methylated histone tails. P83916. AlphaScreen HP1-beta / biotin-H3K9me3 peptide binding. Potency, µM (doses to about 114 µM), most hits filed as inhibitors. 390,000 compounds, 0.56% hits; further: nearly all actives have a fitted effect of over 70% in size
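Compound inhibition of the preformed complex between 50 nM HP1-beta and 50 nM biotinylated H3K9me3 peptide was read by AlphaScreen. Buffer was PBS pH 7.4 with 0.01% Tween-20. Incubations ran 30 min at room temperature, with 10 ug/mL donor/acceptor beads.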
PI5P4K alpha inh – PI5P4K alpha (human) kinase inhibition. max response, %. AID 652105. PI5P4Kalpha enzyme, ADP-Glo luminescence, 60 min; stronger effect = lower value. 330,000 compounds, 1.2% hits. P48426; active means max response of -50% or lower; inconclusive means between -30% and -50%; inactive means -30% or higher; further: value at the top dose of about 77 µM
Target sequence (P48426 whole entry, looked up): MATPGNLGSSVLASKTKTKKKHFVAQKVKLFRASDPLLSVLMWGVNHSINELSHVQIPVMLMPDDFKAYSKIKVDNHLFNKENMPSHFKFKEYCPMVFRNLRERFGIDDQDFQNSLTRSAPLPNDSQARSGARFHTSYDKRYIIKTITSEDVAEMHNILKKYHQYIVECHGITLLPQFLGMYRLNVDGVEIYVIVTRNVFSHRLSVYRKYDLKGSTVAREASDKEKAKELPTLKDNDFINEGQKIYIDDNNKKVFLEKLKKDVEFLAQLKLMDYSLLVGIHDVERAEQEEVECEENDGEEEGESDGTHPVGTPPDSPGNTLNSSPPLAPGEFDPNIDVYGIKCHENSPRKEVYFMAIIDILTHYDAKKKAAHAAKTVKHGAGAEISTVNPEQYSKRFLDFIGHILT
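Luminescence from ADP-Glo served as readout of PI5P4Kalpha activity in a qHTS format. Reaction: enzyme, substrate, compound, ATP at 5 microM final, 60 min at RT.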
Of the large screens only hits and unclear results are named; the others gave an inactive call. Unless noted, the call rests on the fitted dose curve; in most records, active means well fitted curve in the direction sought with a large enough effect; inconclusive means small, poorly fitted or top-dose-only effect, or another doubt; inactive means no such curve, though single readings can be large; an effect the other way counts as inactive or inconclusive.

O=C(c1cc(-c2ccc(Cl)cc2)on1)N1CCCCCC1	PLK1 PBD block 26.7µM, JMJD2A Tudor 25.1µM
O=c1c(N2CCc3ccccc3C2)csc2ccc(F)cc12	G9a inh inconclusive (no result: PLK1 PBD block, PI5P4K alpha inh)
CC1(C)CCC2(C(=O)O)CC[C@]3(C)C(=CCC4[C@]5(C)CCC(O)C(C)(C)C5C(O)C[C@]43C)C2C1 (stereo partly drawn)	none (no result: PLK1 PBD block, JMJD2A Tudor, BAZ2B block, HP1b chromo inh, PI5P4K alpha inh)
Cc1nn(-c2ccc(C(=O)O)cc2)c(N)c1-c1ccccc1	none
Cc1ccc(NC(=O)CCn2nc(-c3ccccc3)c3ccccc3c2=O)c(C)c1	BAZ2B block inconclusive (no result: PLK1 PBD block, PI5P4K alpha inh)
O=C(/C=C/NNC(=O)c1ccc(Cl)cc1)c1ccccc1	JMJD2A Tudor inconclusive, G9a inh inconclusive, BAZ2B block inconclusive
Cc1cccc(NC(=O)CN2C(=O)N/C(=C\c3ccc(-c4cccc(C(=O)O)c4)o3)C2=O)c1	PLK1 PBD block inconclusive, G9a inh 45µM, PI5P4K alpha inh inconclusive
CC(C)Cn1[nH]c2c3c(ccc2c1=O)C(=O)c1ccccc1C3=O	G9a inh inconclusive, BAZ2B block 10µM
CC1(C)CC(=O)C(N=Nc2cc(C(F)(F)F)ccc2Cl)=C(O)C1	G9a inh inconclusive, BAZ2B block inconclusive
CN(CC(=O)Nc1ccc(F)c(F)c1F)C(=O)CCCc1nc2ccccc2c(=O)[nH]1	none
NS(=O)(=O)c1ccc(NNC(=O)c2sccc2Cl)cc1	G9a inh 7.08µM
COC(=O)C1=C(C)N(CC2CC2)C(=O)N[C@H]1c1ccccc1	none (no result: G9a inh, BAZ2B block)
COCCNc1nnc(SCC(=O)NNC(=O)c2ccccc2)s1	PLK1 PBD block 26.7µM, G9a inh inconclusive, HP1b chromo inh inconclusive
CC1=CC(C)(C)NC(=S)N1c1cccc2ccccc12	none
O=C(COC(=O)c1ccc(S(=O)(=O)N2CCCC2)cc1)Nc1ccc(N2CCOCC2)cc1	PLK1 PBD block 9.5µM, HP1b chromo inh inconclusive, PI5P4K alpha inh inconclusive
COc1ccc(-n2c(Cc3cccn3C)nnc2SCC(=O)Nc2ccc(F)cc2F)cc1	JMJD2A Tudor inconclusive, G9a inh 39.8µM, BAZ2B block inconclusive
COc1ccc(/C=C2\SC(=O)NC2=S)cc1OC	PLK1 PBD block 27µM, JMJD2A Tudor 79µM, G9a inh 6.3µM, BAZ2B block 40µM, HP1b chromo inh inconclusive, PI5P4K alpha inh -70
CN1C(C)(C)CC(=NO)CC1(C)C	none (no result: G9a inh, BAZ2B block)
Cc1[nH]nc2c1C1(C(=O)Nc3ccc([N+](=O)[O-])cc31)C(C#N)=C(N)O2 (stereo not drawn)	G9a inh inconclusive, PI5P4K alpha inh -56
CN1CCN(/N=C/c2cccc(Cl)c2Cl)CC1	JMJD2A Tudor inconclusive, G9a inh 40µM, BAZ2B block inconclusive
COc1ccc(/C=N/Nc2ccccc2C(=O)O)cc1Cn1cc([N+](=O)[O-])cn1	JMJD2A Tudor inconclusive, G9a inh 22.4µM, BAZ2B block 50.1µM, PI5P4K alpha inh inconclusive
Cc1cc(C(=O)NCc2ccccc2Cl)n(-c2ccccc2)n1	PLK1 PBD block 27µM, JMJD2A Tudor inconclusive
CCOc1ccc(S(=O)(=O)NNS(=O)(=O)c2ccc(C)cc2C)cc1	G9a inh 3.5µM
O=C(/C=C/c1ccc(O)c([N+](=O)[O-])c1)c1ccc2ccccc2c1	PLK1 PBD block inconclusive, JMJD2A Tudor inconclusive, G9a inh inconclusive, BAZ2B block inconclusive, PI5P4K alpha inh inconclusive
O=C(C1=C(O)C(=O)N(c2ncccn2)C1c1cccc(Cl)c1)c1ccco1 (stereo not drawn)	G9a inh 18µM, BAZ2B block inconclusive (no result: PI5P4K alpha inh)
COc1ccc(OC)c(-n2nnnc2SCC(=O)N2CCN(C(=O)c3ccco3)CC2)c1	PLK1 PBD block 16.8µM, JMJD2A Tudor 20µM, G9a inh inconclusive, PI5P4K alpha inh inconclusive
O=C(CSc1nc(=O)n(CCN2CCOCC2)c2c1CCC2)Nc1ccc(Cl)c(Cl)c1	none (no result: PLK1 PBD block, PI5P4K alpha inh)
Cc1ccccc1-c1nn[nH]n1	none (no result: PI5P4K alpha inh)
Cc1nc2c(cnn2-c2ccccc2Cl)c(=O)n1-c1ccc(N2CCC(C)CC2)cc1	JMJD2A Tudor inconclusive, G9a inh 50µM, BAZ2B block inconclusive (no result: PI5P4K alpha inh)
O=C1c2ccccc2C(=O)N1CN(C(=O)c1ccccc1)c1ccc(O)cc1	PLK1 PBD block 21µM
Cc1ccc(NC(=O)c2ccc3c(c2)CCN3S(C)(=O)=O)cc1C	PLK1 PBD block 2.99µM, JMJD2A Tudor 15.8µM, PI5P4K alpha inh inconclusive
COc1cc(/C=N/N2CCN(C3c4ccccc4-c4ccccc43)CC2)ccc1O	JMJD2A Tudor 56µM, G9a inh inconclusive, BAZ2B block 35µM
CCOC(=O)C1=C(C)N=c2s/c(=C\c3ccc(OCC(=O)O)c(OC)c3)c(=O)n2C1c1ccc(OC)cc1 (stereo not drawn)	JMJD2A Tudor 79µM, G9a inh 56µM, BAZ2B block 79µM, PI5P4K alpha inh -61
